# Assay outcomes deposited in PubChem BioAssay by National Center for Advancing Translational Sciences (NCATS).
# Rows were chosen to be rich in hits. Some 17% of all compounds tested hit in one or more screens of this group.
# TGFb SMAD3 inh = TGF-b pathway inhibition | HepG2 CAGA-GFP TGF-b/SMAD3 reporter, GFP fluorescence, 18 h; TGF-beta stimulated, 500 pg/mL final | Potency, µM (titrated, usually from 46.1 µM), hits mostly inhibitors | 410,000 tested, 1.2% active; also: nearly all actives have a fitted effect of over 65% in size
#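 Smad-responsive CAGA-GFP expression was quantified in HEPG2 cells exposed to compounds and 500 pg/mL final TGF-beta for 18 h at 37 degrees C; unstimulated wells defined full inhibition.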
# ATXN viability = reduces viability in counter-screen for ATXN expression inhibitors. S2 cells (HEK-293 line with an ATXN2-luciferase reporter) viability, CellTiter-Fluor protease fluorescence, 24 h. Potency, µM (top dose mostly 56.7 µM), usual class: cytotoxic. 400,000 tested, 0.49% active; also: nearly all actives have a fitted effect of over 40% in size
# ATXN2 expr inh = inhibitors of ATXN2 expression | HEK-293 ATXN2-luciferase reporter, luminescence, 24 h | Potency, µM (highest dose often 57 µM), actives largely listed as inhibitors | 360,000 tested, 0.72% active | AID 1745845; also: nearly all actives have a fitted effect of over 55% in size
#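 ATXN2-luciferase reporter cells (luciferase flanked by upstream and downstream ATXN2 gene portions) were treated 24 h at 37 °C with compounds at up to 57 uM. SteadyGlo luminescence gave expression; GF-AFC fluorescence gave viability.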
# HepG2 tox = kills HepG2 cells in TGF-b inhibitor counter-screen. HepG2 CAGA-GFP viability, ATP luminescence, 18 h. Potency, µM (doses to about 46.1 µM), usual class: cytotoxic. 410,000 tested, 0.76% active. AID 588856
#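 HepG2 CAGA-GFP cells (1000/well, DMEM with 1% FBS) received compound, then TGF-beta at 500 pg/mL final, and were incubated 18 hours at 37 degrees C. Viability was read by CellTiter-Glo luminescence. Media-only wells were set as complete cell-killing and DMSO as no toxicity.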
# DT40 TDP1 CPT = growth inhibition of DT40 Tdp1-/-;hTDP1 cells with camptothecin (screen for TDP1 inhibitors); 420,000 tested, 12% active; AID 686979; Potency, µM (top dose mostly 46.2 µM), actives largely listed as inhibitors; chicken DT40 Tdp1-/-;hTDP1 cells + 20 nM CPT, ATP luminescence, 48 h; also: nearly all actives have a fitted effect of over 55% in size
#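 Chicken DT40 Tdp1-/- cells stably complemented with human TDP1 were seeded at 400 cells/well in medium containing 20 nM camptothecin, exposed to pin-transferred compounds, and grown at 37 °C for at least 48 hr. Viability was read as ATP luminescence.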
# DT40 TDP1 no CPT = qHTS for Inhibitors of human tyrosyl-DNA phosphodiesterase 1 (TDP1): qHTS in cells in absence of CPT | DT40 Tdp1-/- hTDP1 cells, no CPT, ATP luminescence, 48 h | Potency, µM (highest dose often 46.2 µM), usual class: inhibitors | 420,000 tested, 15% active | AID 686978, 2013; also: nearly all actives have a fitted effect of over 55% in size
#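 Compound effects on proliferation are scored in DT40 Tdp1-/-;hTDP1 cells in the absence of CPT. ATP levels (CellTiter-Glo luminescence) are recorded after a ≥48 hr, 37 °C incubation.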
# Numbers stand for hits; - = inactive; ? = inconclusive; . = no result given; ! = not confirmed by another sample; [ ] = another dose, or the depositor's remark. Calls follow the shape of the dose curve; as a rule, active = well fitted curve in the direction sought with a large enough effect; inconclusive = small, poorly fitted or top-dose-only effect, or another doubt; inactive = no such curve, though single readings can be large; an effect the other way counts as inactive or inconclusive.
SMILES,TGFb SMAD3 inh,ATXN viability,ATXN2 expr inh,HepG2 tox,DT40 TDP1 CPT,DT40 TDP1 no CPT
CO[C@H]1[C@H](NC(=O)c2ccco2)c2ccccc2C12CCN(Cc1cc(Cl)ccc1O)CC2,.,?,.,.,-[9.04 µM],23µM
CC(C)c1ccc(NC(=O)CCS(=O)(=O)c2cccc3nonc23)cc1,-,-,-,-,16.4µM!,23.1µM
COc1cc(/C=N/NC(=O)c2cccc([N+](=O)[O-])c2)ccc1OCc1ccc(C)cc1,-,-,-,-,-,-
COc1ccc2c(CNCc3cccs3)c(C(=O)O)n(Cc3ccccc3)c2c1,?,?,-,-,-,?
Nc1c(C(=O)c2ccc(Cl)cc2)sc2nsc(SCCN3CCOCC3)c12,-,-,?,-,4.6µM,9.2µM
CCOc1ccc(C(C(=O)NCC2CCCO2)N(C(=O)c2snc(C(N)=O)c2N)c2cccc(F)c2)cc1 (stereo not drawn),-,-,-,-,-,?
Cc1ccc(Cl)cc1NC(=O)Cn1nnc2sc3c(c2c1=O)CCC(C(C)(C)C)C3 (stereo not drawn),-,-,-,-,7.3µM,4.1µM
COc1ccc(/C=C/C(=O)Oc2cc(C)[nH]c(=O)c2[N+](=O)[O-])cc1OC,-,-,-,-,-,-
CC1(C(=O)NS(=O)(=O)c2ccc(Cl)cc2)CCN1C(=O)c1ccco1 (stereo not drawn),-,-,-,-,-,-
NC(=O)CC(NSc1ccccc1[N+](=O)[O-])C(=O)O (stereo not drawn),-,-,-,-,16µM,18µM
CC(=O)N1CCCc2cc(S(=O)(=O)N3CCC(C(=O)N(Cc4ccccc4)C(C)C)CC3)ccc21,?,-,-,-,23µM,?
Cc1cc(C)c(C)c(N=Nc2nc3ccccc3n2C)c1C,?,?,?,-,?,23µM
CN1CCN(c2ncc3nc(-c4ccccc4)c(=O)n(Cc4cccs4)c3n2)CC1,.,.,.,.,?,16µM
CCC(CO)Oc1cc(NC(=O)c2ccccc2[N+](=O)[O-])c2ncn(C(C)C)c2c1 (stereo not drawn),-,?,-,-,16.4µM,?
CC(C)(C)NC(=O)C(c1cc2ccccc2o1)n1c(-c2ccc(-c3ccccc3)cc2)nc2ccccc21 (stereo not drawn),.,.,.,.,16µM,?
COc1ccccc1CNC(=O)CN1C(=O)c2ccccc2S1(=O)=O,-,-,-,-,-,-
O=c1cc(C(Cl)(Cl)Cl)oc2c1ccc1ccccc12,-,.,?,-,0.15µM,0.52µM
CCn1cc(CN2CCCC(C(=O)Nc3cccc(-c4cc5ccccc5[nH]4)c3)C2)c(C)n1 (stereo not drawn),?,-,?,-,23µM,?
COc1ccc(/C=N/NC(=O)c2cccnc2)c2ccccc12,?,-,-,-,-,-
COc1ccc2nc(SCc3ncc(C)c(OC)c3C)[nH]c2c1,.,-,-,.,.,.
CCCCCN1CC(=O)N2C(C)c3[nH]c4ccccc4c3C[C@H]2C1=O (stereo partly drawn),?,-,.,-,-,?
CC(C)(C)c1ccc(OCCN2CCCC2)cc1,-,-,-,-,-,-
CCc1ccc(C2NC(=S)NC3=C2C(=O)CCC3)cc1 (stereo not drawn),-,-,-,-,-,-
COc1ccc(CN2CCCC(c3nc(C)ncc3-c3ccc(F)cc3)C2)c(OC)c1OC (stereo not drawn),.,-,.,.,12µM,?
COc1ncc2nc(C)c(=O)n(C)c2n1,.,.,.,.,-,-
O=C(Nc1ccc2c(c1)CCCN2C(=O)c1cccs1)c1ccccc1,-,-,?,-,16µM,13µM
CCN(CC(=O)Nc1c(F)cccc1F)C(=O)CCCN1C(=O)c2cccc3cccc(c23)C1=O,-,-,.,-,?,?
O=C(c1cc(COc2ccc(F)cc2Cl)on1)N1CCN(C2CCCCC2)C(=O)C1,?,?,-,-,10µM,7.3µM
